Source: PubChem BioAssay AID624156 (Broad Institute, 2012)
Among all 46,000 compounds or so, about 900 (2%) were called active. Roughly 1% stayed inconclusive and do not appear here. For the sample, actives were picked, then their nearest neighbours and some compounds at random. Values without a mark were called inactive. No stated cut-off is given here; in the data, active means ROS induction above about 79% (passing the limit was not always enough); inconclusive means no clear call, values can overlap the other calls.

Test: ROS inducers in U2OS cancer cells, primary screen, cell-based, H2DCF-DA fluorescence (AID 624156);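 further: 0% = DMSO vehicle median and 100% = reference compound median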
Settings: at 10 µM, stronger effect = higher value

SMILES | ROS induction (% of piperlongumine)
CCn1c(SCC(=O)c2ccc(OC)cc2)nnc1-c1ccccc1F | -17.9%
Cn1c(COc2ccc(C(C)(C)c3ccccc3)cc2)n[nH]c1=S | -8.56%
C[C@H](CO)N1C[C@H](C)[C@H](CN(C)Cc2ccccc2)Oc2ncc(-c3ccccc3)cc2C1=O | 3.81%
N#CC(C(=O)Nc1cccc(C(F)(F)F)c1)=C1CCCCCC1 | 14.7%
C[C@H]1CN([C@@H](C)CO)C(=O)CCCn2cc(nn2)CO[C@H]1CN(C)S(=O)(=O)c1ccc2ccccc2c1 | 9.35%
COCc1cc(C)nc2sc(C(N)=O)c(N)c12 | 10.2%
COc1ccc(C2NNC(=S)S2)cc1 (stereo not given) | -8.92%
COC(=O)C(CC#Cc1ccc2c(c1)[C@]1(C(=O)N2)[C@H](c2ccccc2OCCO)N2[C@H](c3ccccc3)[C@H](c3ccccc3)OC(=O)[C@H]2[C@@H]1C(N)=O)C(=O)OC | 447% (active)
O=C(Nc1ccc(-n2nncc2-c2ccccc2)cc1)c1ccc(S(=O)(=O)N2CCCCC2)cc1 | 51.9%
CC(C)(C)n1ncc2c(=O)n(Cc3ccc(Cl)cc3)cnc21 | -3.3%
CC(=O)Nc1ccc(NC(=O)COc2ccccc2C(=O)Nc2cccc(Cl)c2Cl)cc1 | -10%
CCOC(=O)/C(C#N)=c1/s/c(=C2/C=Cc3ccccc3N2CC)c(=O)n1CC | 23.1%
CC(C)c1ccc(N2C(=O)CSCC2(C(=O)NC2CCCCC2)c2ccc(Cl)cc2)cc1 (stereo not given) | -3.88%
CC[N+]1=C(C)C(C)(C)c2cc(-c3ccccc3)ccc21 | 52.6%
CC(=NCc1ccco1)C1=C(O)c2ccccc2C1=O | 146% (active)
C[C@@H]1CN([C@@H](C)CO)C(=O)c2cc(NC(=O)CCCN(C)C)ccc2O[C@H]1CN(C)Cc1ccccc1 | -15.8%
C=CCn1c(SCc2nnc(SCC(=O)c3ccc(Cl)cc3)o2)nnc1-c1ccccc1 | -1.34%
C[C@@H]1CCCCO[C@@H](CN(C)Cc2ccncc2)[C@@H](C)CN([C@H](C)CO)C(=O)c2cc(NS(=O)(=O)c3cccs3)ccc2O1 | 104% (active)
Cc1noc(C)c1NC(=O)Nc1ccc2c(c1)CC(=O)N([C@H](C)CO)C[C@@H](C)[C@@H](CN(C)Cc1ccc(C(F)(F)F)cc1)O2 | 6.6%
Cc1nc2ccccn2c1-c1ccnc(SCC(=O)c2ccc(Cl)cc2)n1 | 102% (active)
CC(C)(C)NC(=S)N1CCn2cccc2C1c1ccccc1F (stereo not given) | 2.09%
O=C(O)c1ccc(S(=O)(=O)c2ccc(Cl)cc2)cc1 | -2.87%
O=S(=O)(NCc1csc(-c2cccnc2)n1)c1ccc2c(c1)CCCC2 | 5.59%
S=C(NCCc1ccc(Cl)cc1)Nc1ccccc1 | -13.7%
c1ccc(Cc2nc3c4c5c(sc4ncn3n2)CCCC5)cc1 | 20.6%
